These results are taken from PubChem BioAssay.

As a reminder, the inhibition is the share of the control response that was lost under treatment.

The structures appear in SMILES notation. Unmarked numbers belong to inactive results. How the calls were made is not given here.

Sequence of Pantothenate synthetase (Mycobacterium tuberculosis (strain ATCC 25618 / H37Rv)) (P9WIL5 whole entry, looked up): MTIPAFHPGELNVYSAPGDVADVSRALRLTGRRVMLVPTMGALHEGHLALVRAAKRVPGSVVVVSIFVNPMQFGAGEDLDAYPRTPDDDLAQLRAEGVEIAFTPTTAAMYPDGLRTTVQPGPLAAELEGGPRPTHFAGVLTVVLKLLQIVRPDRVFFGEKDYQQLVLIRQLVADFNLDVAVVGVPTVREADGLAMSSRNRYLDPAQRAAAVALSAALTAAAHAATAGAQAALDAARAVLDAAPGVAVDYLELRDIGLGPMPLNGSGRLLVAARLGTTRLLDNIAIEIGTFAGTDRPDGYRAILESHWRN

This assay addresses Pantothenate synthetase (Mycobacterium tuberculosis (strain ATCC 25618 / H37Rv)) (UniProt P9WIL5). The assay is described as follows: Recombinant Mtb pantothenate synthetase (PanC) inhibitors, coupled enzyme, confirmatory (AID 375).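 Further: 0% = full reaction with vehicle and 100% = no enzyme background.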 The settings on record: coupled enzyme assay; at 10 µM, stronger effect = higher value.
In the case of `CC(C)(C)NC(=O)Nc1ccccc1C(N)=O`, the inhibition is 5%.

For the molecule `CC(C)N(O)C(=O)NC(C)(C)C`, the inhibition was 6%.

`COc1ccc(CCNC(=O)c2cc(C(C)C)on2)cc1OC`: the inhibition is 1%.

On to `CCN(Cc1cc2cc(OC)ccc2[nH]c1=O)C(=O)c1ccncc1`, for which the inhibition is 4%.

In the case of `CCN1CCN(c2nc3c(c(=O)n(C)c(=O)n3C)n2Cc2cccc3ccccc23)CC1`, the inhibition was 0%.

Take `CCCSc1nc2c(c(=O)[nH]c(=O)n2C)n1CCc1ccccc1`: the inhibition is 5%.

Turning to `Cc1nnc(SCC(=O)N2c3ccccc3CC2C)s1` (stereo not given), the inhibition is 0%.

Turning to `CCOC(=O)c1ccc(NC(=O)CSc2ncccn2)cc1`, the inhibition is 6%.

`O=C(NCc1cccnc1)c1cn(CCc2ccccc2)nn1`: the inhibition was 0%.

`COc1cc2[nH]c(=O)n(CCCCCC(=O)NCCCN3CCCC3=O)c(=O)c2cc1OC`: the inhibition was 0%.

For `CCCC(=O)Nc1ccc(OCC(O)CNC(C)C)c(C(C)=O)c1` (stereo not given), the inhibition was 0%.

Regarding `CCN(CC)C(=O)C1CCC(CNS(=O)(=O)c2cccc3cccnc23)CC1` (stereo not given), the inhibition was 0%.

As for `Cc1ccc(S(=O)(=O)NCC(=O)N(CC(=O)NC2CCCCC2)Cc2ccco2)cc1`, the inhibition is 11%.

With `O=C(C1CCCO1)N1CCN(S(=O)(=O)c2ccccc2)CC1` (stereo not given), the inhibition is 0%.

As to `O=C(CSc1ncnc2c1cnn2Cc1ccccc1)Nc1ccc2c(c1)OCCO2`, the inhibition was 5%.

As to `Nn1cnnc1SCC(=O)Nc1ccc2c(c1)OCCO2`, the inhibition was 0%.

Regarding `Cc1c(C(=O)O)sc2ncn(C)c(=O)c12`, the inhibition was 0%.

Regarding `Cn1nnnc1SCC(=O)N1CCN(c2cccc(Cl)c2)CC1`, the inhibition is 2%.

Regarding `COc1ccc(C)cc1NS(=O)(=O)c1ccc(NS(=O)(=O)c2ccc(NC(C)=O)cc2)cc1`, the inhibition is 1%.

For the molecule `CSc1ccccc1NC(=O)c1noc2c1CCC2`, the inhibition was 0%.

As to `OCc1nc2ccccc2n1CC(O)Cn1ccc2ccccc21` (stereo not given), the inhibition is 1%.

With `O=P(O)(CN1CCCCCC1)CN1CCCCCC1`, the inhibition is 0%.

Regarding `CCC(C)c1ccc(NC(=O)C2CC2)cc1` (stereo not given), the inhibition was 0%.

For `Cc1ccc(C)c(CSc2nnc(CCN)o2)c1`, the inhibition is 0%.

As for `Cc1ccccc1-c1nc(CS(=O)(=O)CC(=O)NCc2ccccc2)c(C)o1`, the inhibition was 0%.

In the case of `CC(=O)CCc1ccc(OCCCCn2cncn2)cc1`, the inhibition is 0%.

Take `Cn1nnnc1SCSc1nnnn1C`: the inhibition is 1%.

Consider `CCOC(=O)C1CCN(CC(=O)c2c(C)[nH]c3ccccc23)CC1`, for which the inhibition is 1%.

Take `Cc1nc2c(o1)CCc1ccccc1C2O` (stereo not given): the inhibition is 0%.

For the molecule `COC(=O)Oc1c(Br)c(=O)oc2ccccc12`, the inhibition was 0%.

Take `CCn1cc(C(=O)NCCCOC)c(=O)c2cc(S(=O)(=O)N(C)C3CCCCC3)ccc21`: the inhibition is 2%.

Regarding `COc1ccc(-c2c(=O)n(OCc3ccccn3)c3ccccc3[n+]2[O-])cc1OC`, the inhibition is 3%.

With `Cn1c(=O)c2nc(Cl)n(Cc3ccc(Cl)cc3Cl)c2n(C)c1=O`, the inhibition is 6%.

Take `CCSc1nc2ccccc2n1CC(N)=O`: the inhibition was 4%.

As to `COc1ccccc1-c1cc(C(=O)NCCCn2ccnc2)no1`, the inhibition is 0%.

With `COC(=O)c1ccccc1NC(=O)c1cnc2sccn2c1=O`, the inhibition is 5%.

Consider `CCOc1ccc(N2C(N)=NC(N)=NC2(C)C)cc1`, for which the inhibition was 0%.

Consider `CCc1[nH]nc2c1C1(CCN(C(=O)OCc3ccccc3)CC1)C(C#N)=C(N)O2`, for which the inhibition was 0%.

On to `Cc1cc(=O)n2[nH]c(-c3ccc(Cl)cc3)cc2n1`, for which the inhibition was 0%.

For `Cc1occc1C(=O)N1CCN(Cc2ccccc2)CC1`, the inhibition is 0%.
